For four compounds, normalized growth results are on record in PubChem BioAssay AID1159580 (chemical genetic matrix, 2015).

Among all 5,500 compounds or so, about 2,000 (36%) were called active. Another 18% or so got no clear call; they are omitted. This is one part of the list. Values without a mark were called inactive. Cut-off read from the data, not from the text of the source: active = normalized growth mostly below about 0.91 (no sharp cut-off); inconclusive = no clear call, values can overlap the other calls; inactive = mostly above about 0.92.

The nature of the experiment: chemical genetic growth profiling, strain panel (AID 1159580).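 Note: tested at 20 µM; growth read once vehicle control cultures reached saturation at 30 °C; 1 = growth at the plate median or of vehicle wells; lower values mean less growth of the strain.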 As to conditions: growth OD.
[1] abbreviates: S. cerevisiae deletion strains, locus YAL013W, strain DEP1, stronger effect = lower value.
Where [2] appears, read: S. cerevisiae deletion strains, locus YBR229C, strain ROT2, stronger effect = lower value.
The mark [3] stands for this setting: S. cerevisiae deletion strains, locus YDL101C, strain DUN1, stronger effect = lower value.
Setting [4] is: S. cerevisiae deletion strains, locus YDL134C, strain PPH21, stronger effect = lower value.
The mark [5] stands for this setting: S. cerevisiae deletion strains, locus YDR150W, strain NUM1, stronger effect = lower value.
Setting [6] is: S. cerevisiae deletion strains, locus YEL061C, strain CIN8, stronger effect = lower value.
Where [7] appears, read: S. cerevisiae deletion strains, locus YGR078C, strain PAC10, stronger effect = lower value.
[8] abbreviates: S. cerevisiae deletion strains, locus YHR030C, strain SLT2, stronger effect = lower value.
Setting [9] is: S. cerevisiae deletion strains, locus YHR087W, strain rtc3, stronger effect = lower value.
[10] abbreviates: S. cerevisiae deletion strains, locus YJR043C, strain POL32, stronger effect = lower value.
The mark [11] stands for this setting: S. cerevisiae deletion strains, locus YJR075W, strain HOC1, stronger effect = lower value.
Where [12] appears, read: S. cerevisiae deletion strains, locus YKL190W, strain CNB1, stronger effect = lower value.
The mark [13] stands for this setting: S. cerevisiae deletion strains, locus YLR039C, strain RIC1, stronger effect = lower value.
[14] abbreviates: S. cerevisiae deletion strains, locus YLR058C, strain SHM2 (second series), stronger effect = lower value.
The mark [15] stands for this setting: S. cerevisiae deletion strains, locus YLR085C, strain ARP6, stronger effect = lower value.
The mark [16] stands for this setting: S. cerevisiae deletion strains, locus YLR262C, strain YPT6, stronger effect = lower value.
The mark [17] stands for this setting: S. cerevisiae deletion strains, locus YML094W, strain GIM5, stronger effect = lower value.
Setting [18] is: S. cerevisiae deletion strains, locus YMR219W, strain ESC1, stronger effect = lower value.
[19] abbreviates: S. cerevisiae deletion strains, locus YMR263W, strain SAP30, stronger effect = lower value.
Setting [20] is: S. cerevisiae deletion strains, locus YNL153C, strain GIM3, stronger effect = lower value.
Setting [21] is: S. cerevisiae deletion strains, locus YNL298W, strain CLA4 (second series), stronger effect = lower value.
Setting [22] is: S. cerevisiae deletion strains, locus YNL322C, strain KRE1, stronger effect = lower value.
[23] abbreviates: S. cerevisiae deletion strains, locus YNR030W, strain Alg12, stronger effect = lower value.
Where [24] appears, read: S. cerevisiae deletion strains, locus YOL006C, strain TOP1, stronger effect = lower value.
Where [25] appears, read: S. cerevisiae deletion strains, locus YPL055C, strain LGE1, stronger effect = lower value.
[26] abbreviates: S. cerevisiae deletion strains, locus YPL241C, strain CIN2, stronger effect = lower value.
Setting [27] is: S. cerevisiae deletion strains, locus YPR135W, strain CTF4, stronger effect = lower value.
Where [28] appears, read: S. cerevisiae deletion strains, locus YMR307W, strain GAS1, stronger effect = lower value.

With `COC(=O)c1sccc1-c1ccc(C(C)=O)o1`, the normalized growth by setting is: under setting [1], 0.956; under setting [2], 0.975; under setting [3], 0.953; under setting [4], 0.974; under setting [5], 0.982; under setting [6], 0.949. The normalized growth was 0.947 under setting [7]; 0.722 under setting [8]; 0.97 under setting [9]; 0.977 under setting [10]; 0.956 under setting [11]; 0.976 under setting [12]. For the same compound, the normalized growth runs as follows: under setting [13], 0.945; under setting [14], 0.965; under setting [15], 0.751 (active); under setting [16], 0.961; under setting [17], 0.898; under setting [18], 0.978. Besides, the normalized growth was 0.977 under setting [19]; 0.982 under setting [20]; 0.841 under setting [21]; 0.935 (active) under setting [22]; 0.885 (active) under setting [23]; 0.727 (active) under setting [24]. Further, the normalized growth was 0.974 under setting [25], 0.891 under setting [26] and 0.773 under setting [27].
Turning to `CCOC(=O)Nc1ccsc1C(=O)OC`, the normalized growth was 0.997 under setting [1]; 1 under setting [2]; 0.999 (S. cerevisiae deletion strains, locus YCL061C, strain MRC1, stronger effect = lower value); 0.988 under setting [3]; 1 under setting [4]; 0.975 under setting [5]. The normalized growth is, setting by setting: under setting [6], 0.974; under setting [7], 0.986; under setting [8], 1; under setting [9], 1; under setting [10], 1; under setting [11], 0.986. In addition, the normalized growth by setting is: under setting [12], 1; under setting [13], 0.983; under setting [14], 1; under setting [15], 0.988; under setting [16], 0.996; under setting [17], 0.985. In addition, the normalized growth was 1 under setting [18]; 1.02 under setting [19]; 1.07 under setting [28]; 0.987 under setting [20]; 1.02 under setting [21]; 0.983 under setting [22]. In addition, the normalized growth is, setting by setting: under setting [23], 1.01; under setting [25], 0.981; under setting [26], 1.08; under setting [27], 0.947.
Consider `COC(=O)c1sccc1NC(=O)C1CC1`, for which the normalized growth reads like this: under setting [1], 0.991; under setting [2], 1; under setting [3], 0.995; under setting [5], 0.942; under setting [6], 0.979; under setting [7], 0.978. Further, the normalized growth was 1.01 under setting [8]; 0.99 under setting [9]; 0.977 (S. cerevisiae deletion strains, locus YJL187C, strain SWE1, stronger effect = lower value); 1.02 under setting [10]; 0.99 under setting [11]; 1.01 under setting [13]. The normalized growth runs as follows: under setting [14], 0.976; under setting [15], 0.92; under setting [16], 1.07; under setting [17], 0.962; under setting [18], 0.981; under setting [19], 0.988. The normalized growth is, setting by setting: under setting [28], 1.06; under setting [20], 1.01; under setting [21], 1; under setting [22], 0.979; under setting [23], 0.989; under setting [24], 0.982. In addition, the normalized growth runs as follows: under setting [25], 0.97; under setting [26], 0.97; under setting [27], 1.03; (S. cerevisiae strains, strain wild type, stronger effect = lower value) 0.992.
For `COC(=O)C1C2CC3c4[nH]c5cc(OC)ccc5c4CCN3CC2CC(OC(=O)c2cc(OC)c(OC)c(OC)c2)C1OC` (stereo not given), the normalized growth under setting [1] was 0.996; the normalized growth (S. cerevisiae deletion strains, locus YAL040C, strain CLN3, stronger effect = lower value) was 1.07; the normalized growth (S. cerevisiae deletion strains, locus YDR363W, strain ESC2, stronger effect = lower value) is 1; the normalized growth (S. cerevisiae deletion strains, locus YER002W, strain NOP16, stronger effect = lower value) was 0.99; the normalized growth under setting [11] is 1; the normalized growth under setting [19] was 1. For the same compound, the normalized growth is, setting by setting: (S. cerevisiae deletion strains, locus YNL128W, strain TEP1, stronger effect = lower value) 0.98; (S. cerevisiae deletion strains, locus YNL175C, strain NOP13, stronger effect = lower value) 1; (S. cerevisiae deletion strains, locus YNL197C, strain WHI3, stronger effect = lower value) 0.989; (S. cerevisiae deletion strains, locus YNL224C, strain SQS1, stronger effect = lower value) 1.04; (S. cerevisiae deletion strains, locus YOR083W, strain WHI5 (second series), stronger effect = lower value) 0.934; under setting [25], 1.02.
